What all share (test): DAPPL (digital affinity profiling via proximity ligation, sequencing); 10 mM Tris-HCl pH 7.5, 50 mM NaCl, 1 mM DTT, 4% glycerol, room temperature, 30 min; GST-TFs on glutathione beads, 16-mer random dsDNA library, 0.1% formaldehyde crosslink after washing; high values mean tight binding
Settings in all cases: protein: recombinant; tags: N-terminal GST; dsDNA, one strand shown

Experiment [1] addresses T1, FLI1 (Homo sapiens, UniProt Q01543 1-452).
T1 sequence: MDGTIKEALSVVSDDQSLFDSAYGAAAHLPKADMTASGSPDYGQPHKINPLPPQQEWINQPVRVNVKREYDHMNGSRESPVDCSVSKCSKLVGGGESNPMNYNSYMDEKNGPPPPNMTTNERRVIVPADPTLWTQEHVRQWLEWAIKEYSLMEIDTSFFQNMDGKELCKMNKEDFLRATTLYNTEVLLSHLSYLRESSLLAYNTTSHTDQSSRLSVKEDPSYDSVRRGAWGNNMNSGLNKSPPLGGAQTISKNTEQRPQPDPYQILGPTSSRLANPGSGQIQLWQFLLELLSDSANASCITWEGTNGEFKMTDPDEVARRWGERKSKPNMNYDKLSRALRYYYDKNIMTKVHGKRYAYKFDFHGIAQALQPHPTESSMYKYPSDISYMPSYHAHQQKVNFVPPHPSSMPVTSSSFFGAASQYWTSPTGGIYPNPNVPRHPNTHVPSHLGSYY
The essentials:
(§1)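 Human transcription factors were made in yeast as GST fusions, captured on glutathione beads and barcoded with DNA. With a tag-only sample included, the pool was incubated with 200 nmole of a random double-stranded 16-mer DNA library in Tris/NaCl/DTT/glycerol buffer at room temperature for 30 min, then crosslinked with 0.1% formaldehyde after washing, ligated by proximity, amplified and sequenced. For binding signal, each hexamer's read frequency for a factor is divided by its frequency for the tag-only sample.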

Experiment [2] concerns the target T2, ELK1 (Homo sapiens, UniProt P19419 1-428).
T2 sequence: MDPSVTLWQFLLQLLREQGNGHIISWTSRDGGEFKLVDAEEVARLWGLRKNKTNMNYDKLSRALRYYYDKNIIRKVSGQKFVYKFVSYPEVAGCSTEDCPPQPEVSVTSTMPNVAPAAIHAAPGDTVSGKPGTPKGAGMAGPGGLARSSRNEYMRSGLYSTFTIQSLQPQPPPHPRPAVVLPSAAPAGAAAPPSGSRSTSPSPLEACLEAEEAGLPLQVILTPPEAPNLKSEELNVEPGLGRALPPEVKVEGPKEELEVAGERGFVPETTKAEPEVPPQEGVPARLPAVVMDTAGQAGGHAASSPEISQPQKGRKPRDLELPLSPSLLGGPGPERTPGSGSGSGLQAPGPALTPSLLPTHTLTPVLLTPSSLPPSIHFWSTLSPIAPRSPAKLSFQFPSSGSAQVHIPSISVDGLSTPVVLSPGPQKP
A digest of the protocol: as §1

Experiment [3] deals with T3, GABPA (Homo sapiens, UniProt Q06546 1-454).
T3 sequence: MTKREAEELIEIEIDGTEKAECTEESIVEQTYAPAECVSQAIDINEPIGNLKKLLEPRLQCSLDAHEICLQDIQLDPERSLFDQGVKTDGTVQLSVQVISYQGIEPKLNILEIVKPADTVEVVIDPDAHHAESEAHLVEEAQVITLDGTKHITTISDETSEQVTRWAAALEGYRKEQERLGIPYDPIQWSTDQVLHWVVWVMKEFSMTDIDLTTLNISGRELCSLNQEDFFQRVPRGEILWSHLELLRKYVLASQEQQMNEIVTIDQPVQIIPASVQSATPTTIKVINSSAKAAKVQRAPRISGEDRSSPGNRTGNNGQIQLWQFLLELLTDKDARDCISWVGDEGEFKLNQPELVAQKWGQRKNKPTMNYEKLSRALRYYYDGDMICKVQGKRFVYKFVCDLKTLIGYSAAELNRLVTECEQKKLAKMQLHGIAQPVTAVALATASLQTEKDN
A digest of the protocol: as §1

Experiment [4] deals with T4, ERG (Homo sapiens, UniProt P11308 1-479).
T4 sequence: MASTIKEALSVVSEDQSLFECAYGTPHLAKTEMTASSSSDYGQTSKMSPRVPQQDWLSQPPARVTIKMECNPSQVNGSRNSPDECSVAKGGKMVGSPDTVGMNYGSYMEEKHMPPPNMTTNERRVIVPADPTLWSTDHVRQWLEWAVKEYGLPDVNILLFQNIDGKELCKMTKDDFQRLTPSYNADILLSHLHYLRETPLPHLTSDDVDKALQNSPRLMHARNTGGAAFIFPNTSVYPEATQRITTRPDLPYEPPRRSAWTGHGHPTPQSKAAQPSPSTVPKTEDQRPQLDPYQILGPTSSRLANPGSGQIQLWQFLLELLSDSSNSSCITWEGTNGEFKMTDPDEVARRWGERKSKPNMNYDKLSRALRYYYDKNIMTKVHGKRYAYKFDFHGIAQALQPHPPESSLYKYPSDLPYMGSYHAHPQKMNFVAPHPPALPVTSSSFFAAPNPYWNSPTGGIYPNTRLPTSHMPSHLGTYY
The essentials:
as §1

Experiment [5] addresses ELF1 (Homo sapiens, UniProt P32519 1-619). A digest of the protocol:
as §1

In experiment [6] the target is T5, EHF (Homo sapiens, UniProt Q9NZC4 1-300).
T5 sequence: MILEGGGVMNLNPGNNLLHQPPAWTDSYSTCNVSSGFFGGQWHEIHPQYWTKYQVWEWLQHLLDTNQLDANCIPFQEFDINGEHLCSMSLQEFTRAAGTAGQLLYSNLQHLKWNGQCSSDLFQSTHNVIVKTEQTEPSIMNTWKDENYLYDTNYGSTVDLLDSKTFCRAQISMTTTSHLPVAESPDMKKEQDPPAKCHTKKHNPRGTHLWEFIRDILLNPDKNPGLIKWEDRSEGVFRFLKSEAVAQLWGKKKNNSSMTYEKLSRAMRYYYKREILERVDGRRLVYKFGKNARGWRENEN
A digest of the protocol:
as §1

The target of experiment [7] is SPI1 (Homo sapiens, UniProt P17947 1-270). The essentials: as §1
The target in experiment [8] is SPIB (Homo sapiens, UniProt Q01892 1-262). A digest of the protocol:
as §1

Experiment [9] addresses T6, ELK3 (Homo sapiens, UniProt P41970 1-407).
T6 sequence: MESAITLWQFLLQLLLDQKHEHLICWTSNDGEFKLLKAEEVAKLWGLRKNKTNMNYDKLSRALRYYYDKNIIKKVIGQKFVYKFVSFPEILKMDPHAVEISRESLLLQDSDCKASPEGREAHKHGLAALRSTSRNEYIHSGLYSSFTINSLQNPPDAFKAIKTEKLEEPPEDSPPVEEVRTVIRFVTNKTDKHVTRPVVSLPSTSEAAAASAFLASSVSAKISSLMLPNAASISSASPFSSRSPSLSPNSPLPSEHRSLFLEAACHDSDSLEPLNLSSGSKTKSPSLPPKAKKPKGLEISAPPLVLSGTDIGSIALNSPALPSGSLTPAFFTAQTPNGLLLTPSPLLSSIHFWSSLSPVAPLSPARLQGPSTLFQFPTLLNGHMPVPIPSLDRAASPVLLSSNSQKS
The essentials: as §1

The target of experiment [10] is T7, FEV (Homo sapiens, UniProt Q99581 1-238).
T7 sequence: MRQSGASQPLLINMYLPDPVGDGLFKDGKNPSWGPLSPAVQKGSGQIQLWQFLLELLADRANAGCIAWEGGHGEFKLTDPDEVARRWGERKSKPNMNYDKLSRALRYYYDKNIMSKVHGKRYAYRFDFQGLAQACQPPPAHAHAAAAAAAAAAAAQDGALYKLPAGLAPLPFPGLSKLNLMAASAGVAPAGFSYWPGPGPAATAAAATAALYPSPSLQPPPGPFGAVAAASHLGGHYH
A digest of the protocol:
as §1

The target in experiment [11] is ETV5 (Homo sapiens, UniProt P41161 1-510). A digest of the protocol: as §1
ETV5, sequence (P41161 whole entry): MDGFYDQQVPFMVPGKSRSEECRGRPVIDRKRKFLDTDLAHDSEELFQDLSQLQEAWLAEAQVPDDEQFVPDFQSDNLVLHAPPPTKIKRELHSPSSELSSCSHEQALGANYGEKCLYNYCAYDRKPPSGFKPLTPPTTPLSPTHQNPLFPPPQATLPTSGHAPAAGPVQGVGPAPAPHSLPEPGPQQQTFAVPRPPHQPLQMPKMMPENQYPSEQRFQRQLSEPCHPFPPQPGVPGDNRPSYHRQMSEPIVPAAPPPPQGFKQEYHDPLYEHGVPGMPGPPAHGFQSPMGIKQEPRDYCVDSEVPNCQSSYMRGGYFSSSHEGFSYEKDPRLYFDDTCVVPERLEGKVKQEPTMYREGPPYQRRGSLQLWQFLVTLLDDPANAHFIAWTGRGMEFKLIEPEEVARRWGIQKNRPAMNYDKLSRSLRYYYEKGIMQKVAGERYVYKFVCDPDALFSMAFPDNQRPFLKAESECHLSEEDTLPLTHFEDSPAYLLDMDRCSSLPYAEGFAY
For experiment [12], the target named is T8, SPIC (Homo sapiens, UniProt Q8N5J4 1-248).
T8 sequence: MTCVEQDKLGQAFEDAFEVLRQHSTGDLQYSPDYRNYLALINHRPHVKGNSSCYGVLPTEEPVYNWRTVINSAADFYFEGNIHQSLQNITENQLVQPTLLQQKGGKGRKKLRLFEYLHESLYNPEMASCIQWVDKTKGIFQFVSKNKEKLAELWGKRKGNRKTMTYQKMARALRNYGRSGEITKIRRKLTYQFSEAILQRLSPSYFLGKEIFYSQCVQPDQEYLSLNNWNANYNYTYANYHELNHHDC
The essentials:
as §1

In experiment [13] the target is ELF4 (Homo sapiens, UniProt Q99607 1-663). The essentials:
as §1

For experiment [14], the target named is T9, ELK4 (Homo sapiens, UniProt P28324-2 1-405).
T9 sequence: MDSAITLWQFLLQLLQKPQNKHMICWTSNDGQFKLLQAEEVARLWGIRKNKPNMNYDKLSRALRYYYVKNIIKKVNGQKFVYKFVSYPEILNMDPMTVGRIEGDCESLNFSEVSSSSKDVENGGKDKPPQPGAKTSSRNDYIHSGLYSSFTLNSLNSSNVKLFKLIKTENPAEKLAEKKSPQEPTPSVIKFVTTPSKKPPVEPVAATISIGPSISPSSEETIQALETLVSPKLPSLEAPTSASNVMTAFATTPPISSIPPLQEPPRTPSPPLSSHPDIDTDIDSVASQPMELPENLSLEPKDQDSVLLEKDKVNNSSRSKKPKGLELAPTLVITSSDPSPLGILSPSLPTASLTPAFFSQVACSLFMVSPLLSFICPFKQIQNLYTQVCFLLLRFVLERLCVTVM
The essentials: as §1

Experiment [15] concerns the target T10, ELF3 (Homo sapiens, UniProt P78545 1-371).
T10 sequence: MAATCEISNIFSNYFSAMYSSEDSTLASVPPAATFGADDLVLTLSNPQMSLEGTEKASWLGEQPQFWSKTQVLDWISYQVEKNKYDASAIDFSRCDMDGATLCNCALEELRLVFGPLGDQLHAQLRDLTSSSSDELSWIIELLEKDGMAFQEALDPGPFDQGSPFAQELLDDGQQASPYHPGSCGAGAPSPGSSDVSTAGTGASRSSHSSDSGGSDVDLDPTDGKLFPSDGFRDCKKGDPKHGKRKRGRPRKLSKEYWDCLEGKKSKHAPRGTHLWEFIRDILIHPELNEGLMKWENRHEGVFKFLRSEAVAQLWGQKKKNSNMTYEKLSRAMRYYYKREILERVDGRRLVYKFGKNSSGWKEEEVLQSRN
The essentials: as §1

The target in experiment [16] is ETV1 (Homo sapiens, UniProt P50549 1-477). A digest of the protocol:
as §1

ELF1, sequence (P32519 whole entry): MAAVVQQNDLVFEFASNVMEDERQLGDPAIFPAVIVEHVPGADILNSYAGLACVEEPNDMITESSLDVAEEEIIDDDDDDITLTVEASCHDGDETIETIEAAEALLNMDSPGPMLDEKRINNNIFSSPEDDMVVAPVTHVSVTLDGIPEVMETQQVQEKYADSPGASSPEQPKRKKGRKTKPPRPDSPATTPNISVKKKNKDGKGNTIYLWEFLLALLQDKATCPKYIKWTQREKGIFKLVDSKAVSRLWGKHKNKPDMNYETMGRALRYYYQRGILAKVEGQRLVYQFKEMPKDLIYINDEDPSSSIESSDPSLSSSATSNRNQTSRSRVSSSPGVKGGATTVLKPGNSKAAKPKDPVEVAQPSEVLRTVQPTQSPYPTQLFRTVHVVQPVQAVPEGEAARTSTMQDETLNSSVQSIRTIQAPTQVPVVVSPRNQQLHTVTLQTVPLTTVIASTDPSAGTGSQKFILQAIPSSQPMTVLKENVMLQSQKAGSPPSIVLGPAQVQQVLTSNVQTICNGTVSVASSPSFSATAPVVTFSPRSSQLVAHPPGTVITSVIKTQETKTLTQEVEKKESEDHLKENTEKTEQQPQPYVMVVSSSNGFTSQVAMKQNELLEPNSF
ELF4, sequence (Q99607 whole entry): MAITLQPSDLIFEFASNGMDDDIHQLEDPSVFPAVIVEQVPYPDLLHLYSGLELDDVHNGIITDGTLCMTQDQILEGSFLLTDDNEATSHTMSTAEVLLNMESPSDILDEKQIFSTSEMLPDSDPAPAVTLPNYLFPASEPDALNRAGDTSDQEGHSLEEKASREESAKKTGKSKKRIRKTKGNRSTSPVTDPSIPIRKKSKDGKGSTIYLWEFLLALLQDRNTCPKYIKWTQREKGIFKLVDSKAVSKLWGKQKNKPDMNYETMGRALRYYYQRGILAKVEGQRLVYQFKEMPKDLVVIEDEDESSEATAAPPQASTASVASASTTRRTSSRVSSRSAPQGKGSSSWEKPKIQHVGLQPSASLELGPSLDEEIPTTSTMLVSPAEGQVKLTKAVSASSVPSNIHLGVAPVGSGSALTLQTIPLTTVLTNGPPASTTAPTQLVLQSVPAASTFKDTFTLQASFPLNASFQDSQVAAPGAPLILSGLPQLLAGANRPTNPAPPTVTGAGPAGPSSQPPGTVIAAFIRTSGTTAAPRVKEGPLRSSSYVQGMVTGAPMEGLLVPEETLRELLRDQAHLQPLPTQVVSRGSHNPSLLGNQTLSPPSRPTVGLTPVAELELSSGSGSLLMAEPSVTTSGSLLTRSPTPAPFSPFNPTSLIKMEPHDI
ETV1, sequence (P50549 whole entry): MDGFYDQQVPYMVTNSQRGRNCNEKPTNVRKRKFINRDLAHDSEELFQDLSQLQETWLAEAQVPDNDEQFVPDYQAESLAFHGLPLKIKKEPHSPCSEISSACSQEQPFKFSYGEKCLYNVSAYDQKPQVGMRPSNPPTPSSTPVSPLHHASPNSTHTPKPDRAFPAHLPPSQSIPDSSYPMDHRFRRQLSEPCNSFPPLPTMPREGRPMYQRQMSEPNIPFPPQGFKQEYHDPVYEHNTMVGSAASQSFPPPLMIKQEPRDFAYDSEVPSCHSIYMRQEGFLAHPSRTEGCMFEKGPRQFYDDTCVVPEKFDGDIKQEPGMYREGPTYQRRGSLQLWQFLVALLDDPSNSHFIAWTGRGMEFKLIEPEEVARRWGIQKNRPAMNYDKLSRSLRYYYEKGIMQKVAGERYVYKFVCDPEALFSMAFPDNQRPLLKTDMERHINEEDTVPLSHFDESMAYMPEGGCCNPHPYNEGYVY
SPIB, sequence (Q01892 whole entry): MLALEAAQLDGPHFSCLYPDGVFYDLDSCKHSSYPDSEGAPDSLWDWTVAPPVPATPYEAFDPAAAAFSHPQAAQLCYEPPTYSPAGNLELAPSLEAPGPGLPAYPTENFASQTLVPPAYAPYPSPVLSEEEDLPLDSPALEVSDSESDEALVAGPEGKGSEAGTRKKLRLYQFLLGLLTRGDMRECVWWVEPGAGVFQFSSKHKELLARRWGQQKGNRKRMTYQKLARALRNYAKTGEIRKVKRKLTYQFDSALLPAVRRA

Consider ATGTCA, for which the binding signal in [1] is 1.14 fold enrichment (6-mer frequency, TF over GST control); in [2] it was 1.1 fold enrichment (6-mer frequency, TF over GST control); in experiment [3], 1.14 fold enrichment (6-mer frequency, TF over GST control); in [4], 1.17 fold enrichment (6-mer frequency, TF over GST control); in experiment [5], 1.16 fold enrichment (6-mer frequency, TF over GST control); in experiment [6], 1.15 fold enrichment (6-mer frequency, TF over GST control). Besides, the binding signal in [7] is 1.08 fold enrichment (6-mer frequency, TF over GST control); in experiment [8], 1.19 fold enrichment (6-mer frequency, TF over GST control); in experiment [9], 1.02 fold enrichment (6-mer frequency, TF over GST control); in experiment [10] it was 1.03 fold enrichment (6-mer frequency, TF over GST control); in experiment [11], 1.08 fold enrichment (6-mer frequency, TF over GST control); in experiment [12], 1.21 fold enrichment (6-mer frequency, TF over GST control). Further, the binding signal in experiment [13] is 1.19 fold enrichment (6-mer frequency, TF over GST control); in experiment [14], 1.14 fold enrichment (6-mer frequency, TF over GST control); in experiment [15], 1.28 fold enrichment (6-mer frequency, TF over GST control); in [16] it was 1.11 fold enrichment (6-mer frequency, TF over GST control).
Consider GGGCTC, for which the binding signal was 1.21 fold enrichment (6-mer frequency, TF over GST control) in [1]; 1.24 fold enrichment (6-mer frequency, TF over GST control) in experiment [2]; 1.32 fold enrichment (6-mer frequency, TF over GST control) in experiment [3]; 1.17 fold enrichment (6-mer frequency, TF over GST control) in experiment [4]; 1.2 fold enrichment (6-mer frequency, TF over GST control) in experiment [5]; 1.03 fold enrichment (6-mer frequency, TF over GST control) in experiment [6]. Also, the binding signal is 1.11 fold enrichment (6-mer frequency, TF over GST control) in experiment [7]; 1.26 fold enrichment (6-mer frequency, TF over GST control) in experiment [8]; 1.22 fold enrichment (6-mer frequency, TF over GST control) in [9]; 1.15 fold enrichment (6-mer frequency, TF over GST control) in [10]; 1.18 fold enrichment (6-mer frequency, TF over GST control) in experiment [11]; 1.19 fold enrichment (6-mer frequency, TF over GST control) in experiment [12]. Moreover, the binding signal in experiment [13] was 1.26 fold enrichment (6-mer frequency, TF over GST control); in [14], 1.09 fold enrichment (6-mer frequency, TF over GST control); in experiment [15] it was 1.19 fold enrichment (6-mer frequency, TF over GST control); in experiment [16] it was 1.29 fold enrichment (6-mer frequency, TF over GST control).

Source of the values: paper PMC7862700, “An all-to-all approach to the identification of sequence-specific readers for epigenetic DNA modifications on cytosine”.
